The values that follow come from PubChem BioAssay AID2673 (National Center for Advancing Translational Sciences (NCATS), 2010).

Results filed as inconclusive are left out. Unmarked numbers belong to inactive results. Activity calls are given as the source filed them. The call rests on the fitted dose curve; in most records, active means well fitted activation curve with a large enough effect; inconclusive means small, poorly fitted or top-dose-only effect; inactive means no such curve, though single readings can be large or run the other way.

The test can be described thus: qHTS Multiplex Assay to Identify Dual Action Probes in a Cell Model of Huntington: Cytoprotection confirmation (ATP). As to conditions: PC12 HttQ103 induced, ATP luminescence 40 h; series mostly up to 46.1 µM; cytoprotection, positive = protection: at the top concentration. From the text:
NIH Chemical Genomics Center [NCGC]
NIH Molecular Libraries Probe Production centers Network [MLPCN]
Assay Submitter (PI): Wei Zheng
Huntington's disease is a neurodegenerative disorder caused by a trinucleotide repeat expansion in Exon 1 of the Huntingtin gene. The CAG trinucleotide encodes glutamine and polyglutamine expansions cause cell death in selective areas of the brain. Huntington polyglutamine repeats have the tendency to form aggregates which are observable in later stages of the disease. The exact nature of the aggregates, whether toxic, protective, or insignificant, is unclear.
A stable PC12 cell line containing a gene fusion of Exon 1 of the Huntingtin gene linked to GFP under the control of the inducible ecdysone promoter were used as the cell-based model of Huntington Disease for high throughput screening. Exon 1 of the Huntingtin gene contained an expansion of 103 polyglutamines (Q103) which, when expressed, caused cell death and distinct, bright GFP aggregates. The amount of cell death and the size and intensity of GFP aggregates increased over time and induction level. The cell death were quantified with a measurement of ATP content in the cells. A maximal 40-50% of cell death was observed when the Huntington gene was induced in this cell line.
We optimized this assay in a homogeneous 1536 well format. A quantitative high throughput screen (qHTS) was conducted on the PC12 cells which were induced to express the toxic fusion construct. Small molecules which prevented cell death were identified by using a luminescent ATP quantification method (Perkin Elmer's ATPlite).
PC12 cells stably containing a construct with an ecdysone inducible promoter expressing GFP fused to the exon 1 of HTTQ103 (Huntington protein which containing a 103 ployglutamine expansion) were used.
NCGC Assay Protocol Summary:
Sequence, Parameter, Description
1, Reagent, 5 uL 1500 cells/well 1536 TC treated White clear bottom plate
2, Compound, 23 nL Tebufenozide inducer (100 nM final) to all columns
3, Compound, 23 nL 40 uM to 0.5 nM Libraries
5, Reagent, 5 ul ATPLite cell death assay reagent
6, Detector, 4 sec integration with a Viewlux Luminescent
Media consisted of phenol red free DMEM + 5% equine serum (Hyclone # SH30072.03 ), 5% supplemented Bovine Calf Serum (Hyclone # SH30074.03 ), 1x pen/strep, no G418
(In general: qHTS replaces the single test concentration by a dilution series.)
For `O=C(N/N=C/c1ccc(O)c(O)c1)c1ccc(CSc2cccc3cccnc23)cc1`, the “cytoprotection, positive = protection” value is -39%.

Regarding `C=C1CCC2[C@](C)(CO)[C@H](O)CC[C@@]2(C)[C@@H]1C/C=C1/C(=O)OC[C@H]1O` (stereo not given in full), the “cytoprotection, positive = protection” value was -69.3%.

With `Fc1cccc(Cl)c1Cn1nnc2c(-n3ccnc3)ncnc21`, the “cytoprotection, positive = protection” value is 7.87%.

`Cn1nnnc1Sc1ncnc2scc(-c3ccc(C(=O)OC(C)(C)C)cc3)c12`: the “cytoprotection, positive = protection” value is -75.7%.

For the compound `Cn1nnnc1Sc1ncnc2scc(-c3cccc4ccccc34)c12`, the Potency was 8.91 µM (active).

In the case of `Cn1nnnc1Sc1ncnc2scc(-c3cccc(S(C)(=O)=O)c3)c12`, the “cytoprotection, positive = protection” value is -108%.

With `N#CCCn1c(Cl)nc2ccccc21`, the “cytoprotection, positive = protection” value was -11.9%.

`O=C(Nc1ccc(Cl)cc1C(F)(F)F)C(Sc1cccc[n+]1[O-])c1ccccc1` (stereo not given): the “cytoprotection, positive = protection” value is 20.7%.

With `Cn1nnnc1Sc1ncnc2scc(-c3cccc(C(F)(F)F)c3)c12`, the Potency was 14.1 µM (active).

Turning to `CN1C(=O)NC(NC(=O)c2cccs2)(C(F)(F)F)C1=O` (stereo not given), the “cytoprotection, positive = protection” value is 8.42%.

In the case of `O=C(c1ccccc1)c1ccc2n1CCC2C(=O)O` (stereo not given), the “cytoprotection, positive = protection” value was 5.43%.

On to `COc1ccc(-c2csc3ncnc(Sc4nnnn4C)c23)cc1`, for which the Potency is 25.1 µM (active).

As to `CS(=O)(=O)c1ccc([C@H](O)[C@H](CO)NC(=O)C(Cl)Cl)cc1`, the “cytoprotection, positive = protection” value is -10.2%.

With `Cn1nnnc1Sc1ncnc2scc(-c3ccsc3)c12`, the Potency is 11.2 µM (active).

As to `C[C@@H]1CNCCN1S(=O)(=O)c1cccc2cnccc12`, the “cytoprotection, positive = protection” value is 0.336%.

For the compound `Cn1nnnc1Sc1ncnc2scc(-c3cccc(C#N)c3)c12`, the Potency is 12.6 µM (active).

As for `CCC(=O)OCCCCCCOc1ccc(C(=O)O)cc1`, the “cytoprotection, positive = protection” value is -1.38%.

On to `CCOC(=O)c1sc2nc(N3CCOCC3)c3c(c2c1N)CC(C)(C)N(C)C3`, for which the “cytoprotection, positive = protection” value is -12.7%.

For the compound `NC(=O)c1sc2nc3c(c(-c4cccs4)c2c1N)CCCCC3`, the “cytoprotection, positive = protection” value was -0.102%.

For `CCc1ccc2oc(-c3cc(N)ccc3O)nc2c1`, the “cytoprotection, positive = protection” value is -77.5%.

On to `C=CCC(=O)OCCCCCCOc1ccc(C(=O)O)cc1`, for which the “cytoprotection, positive = protection” value was 7.21%.

For `Cn1nnnc1Sc1ncnc2scc(Br)c12`, the “cytoprotection, positive = protection” value is -109%.

Turning to `C[C@]12CC[C@@H]3c4ccc(OC(=O)c5ccccc5)cc4CC[C@H]3[C@@H]1CC[C@@H]2O`, the “cytoprotection, positive = protection” value was -43.4%.

For the compound `Cc1cc(C)nc(Sc2nc(C)nc3c2oc2ccccc23)n1`, the “cytoprotection, positive = protection” value is -2.25%.

Consider `Cn1nnnc1Sc1ncnc2scc(-c3cnc(N)nc3)c12`, for which the Potency is 35.5 µM (active).

On to `NC(=O)C1CCN(CCC(=O)Nc2ccc(Br)cc2)CC1`, for which the “cytoprotection, positive = protection” value is -5.63%.

With `Cn1nnnc1Sc1ncnc2scc(-c3ccc(N)cc3)c12`, the “cytoprotection, positive = protection” value is 6.19%.

Take `CCCn1nc([N+](=O)[O-])c(C(C#N)c2nc3ccccc3s2)c(Cl)c1=O` (stereo not given): the “cytoprotection, positive = protection” value was -23.1%.

For the compound `Cc1noc(C)c1COC(=O)Cc1ccc(Cl)cc1`, the “cytoprotection, positive = protection” value was 8.35%.

`Cn1nnnc1Sc1ncnc2scc(-c3cccc(N)c3)c12`: the “cytoprotection, positive = protection” value was 3.36%.

Consider `CC(=O)c1ccc(-c2csc3ncnc(Sc4nnnn4C)c23)cc1`, for which the “cytoprotection, positive = protection” value is -23.7%.

Take `O=C(O)c1cc(=O)c2ccc(Cl)cc2[nH]1`: the “cytoprotection, positive = protection” value is 8.97%.

With `COc1ccc2cc3cc(C(=O)N4CCN(c5ccccc5)CC4)oc3nc2c1`, the “cytoprotection, positive = protection” value was -12.8%.

`Cn1nnnc1Sc1ncnc2scc(-c3cccc([N+](=O)[O-])c3)c12`: the Potency is 25.1 µM (active).

Regarding `CCc1nc(SCC(=O)N2CCCC2)c2ccccc2n1`, the “cytoprotection, positive = protection” value is -17.6%.

Take `CN1C(=O)C2(c3ccccc31)C1CCCC=C1C(C#N)=C(N)C2(C#N)C#N` (stereo not given): the “cytoprotection, positive = protection” value is 5.27%.

As to `Fc1ccc(N2CCN(c3ncnc4nc[nH]c34)CC2)cc1`, the “cytoprotection, positive = protection” value was -30.4%.

As for `CCN(Cc1ccncc1)C(=O)c1cc(Br)cc(Br)c1O`, the “cytoprotection, positive = protection” value is -3.56%.

As to `COc1ccc2cc3cc(C(=O)NCc4ccco4)oc3nc2c1`, the “cytoprotection, positive = protection” value was -30.7%.

For the compound `COc1cc(NC(=O)c2cc3nc(C)cc(C)n3n2)c(OC)cc1Cl`, the “cytoprotection, positive = protection” value was -22.2%.
